# Experimental data reported in PubChem BioAssay (NCI).
# Compounds without any hit were thinned out: in the full panel of roughly 83,000, 20% have a hit.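 Negative percent growth values reflect cell death: -40 means 40% of the cells present at the start died, and -100 means all died.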 A number with no mark means an inactive call. The source made the active and inactive calls. The calls were made as follows: active = growth percent below 10; inactive = the rest.
# Assays:
# Assay in all cases: NCI-60 one-dose screen, 48 h (100 = growth as untreated, 0 = no growth, -100 = all killed)
# Conditions in all cases: 10 µM unless noted
# [1] = test system: HCT-15 colon
# [2] = test system: HT29 colon
# [3] = test system: SNB-75 CNS
# [4] = test system: SNB-19 CNS
# [5] = test system: U251 CNS
# [6] = test system: PC-3 prostate
# [7] = test system: SK-MEL-5 melanoma
# [8] = test system: UACC-62 melanoma
# [9] = test system: LOX IMVI melanoma
# [10] = test system: SK-MEL-28 melanoma
# [11] = test system: SK-MEL-2 melanoma
# [12] = test system: EKVX NSCLC
# [13] = test system: SN12C renal
# [14] = test system: UO-31 renal
# [15] = test system: TK-10 renal
# [16] = test system: ACHN renal
# [17] = test system: CAKI-1 renal
# [18] = test system: A498 renal
# [19] = test system: CCRF-CEM leukemia
# [20] = test system: MOLT-4 leukemia
SMILES,growth [1],growth [2],growth [3],growth [4],growth [5],growth [6],growth [7],growth [8],growth [9],growth [10],growth [11],growth [12],growth [13],growth [14],growth [15],growth [16],growth [17],growth [18],growth [19],growth [20]
Cc1ccc(-c2cc(O)c(-c3ccc(C)cc3C)cc2O)c(C)c1,29.5%,42.3%,45.9%,71.9%,38.2%,52.1%,12.4%,54.8%,33.4%,85.2%,91.8%,56.6%,68.9%,64.5%,79.1%,73.2%,39.7%,94.3%,39.5%,
C=C(C)[C@@H]1CC[C@]2(C(=O)NCCNCCNC(=O)OC(C)(C)C)CC[C@]3(C)[C@H](CC[C@@H]4[C@@]5(C)CCC(=O)C(C)(C)[C@@H]5CC[C@]43C)[C@@H]12,50.4% [100 µM],23.7% [100 µM],23.9% [100 µM],47.8% [100 µM],27.9% [100 µM],19.1% [100 µM],-8.44% [100 µM] (active),48.2% [100 µM],39.6% [100 µM],56.3% [100 µM],41.7% [100 µM],53.5% [100 µM],39.9% [100 µM],17.4% [100 µM],54% [100 µM],23.5% [100 µM],18.6% [100 µM],58.7% [100 µM],14.9% [100 µM],11.7% [100 µM]
CO[C@H]1CC[C@@]2(C)C(=CC[C@H]3[C@@H]4C[C@H](O)C[C@@]4(C)CC[C@@H]32)C1,36.4%,69%,32.8%,55.3%,38.6%,68.3%,30.9%,42.6%,48.7%,68.5%,67.2%,76.4%,64.8%,66.1%,58.9%,69.6%,42.8%,55.8%,19.3%,33.5%
CCCCCCCCCCCCCC[n+]1cccc(C(N)=O)c1,67.6%,0.436% (active),-57.2% (active),-69.4% (active),-72.7% (active),-29% (active),-90.9% (active),1.18% (active),15.7%,28.5%,-12.1% (active),-16.2% (active),1.56% (active),62%,24%,35.4%,15.5%,61.1%,-18.8% (active),
CCOc1cc(/C=N\NC(=O)N/N=C/c2ccc(O)c(OCC)c2)ccc1O,28.7%,27.6%,0.378% (active),39.8%,33.7%,33%,11.5%,26.2%,42.6%,52.3%,49.8%,60.6%,51.3%,59.1%,34.3%,45.6%,37.9%,72.6%,16.5%,31.1%
COc1ccc(/C=C2\N=C(Nc3ccccc3)N(NC(=O)c3ccccn3)C2=O)cc1,91.6%,112%,72.4%,87.2%,95.8%,101%,93.4%,86.2%,95.5%,102%,102%,91.5%,94.7%,72.3%,127%,99.4%,87.5%,81.5%,99.2%,
CC(C)C1=NOC(=O)C1=Cc1cn(-c2ccccc2)nc1-c1cccc([N+](=O)[O-])c1,60.4%,70.5%,86.5%,74.2%,66.7%,73%,90%,83.9%,0.102% (active),93.4%,101%,99.3%,78.3%,74.3%,89.5%,99.2%,64.6%,76.3%,2.68% (active),
O=C(NNc1ccc(-c2ccccc2)nn1)c1ccccc1,103%,107%,71%,95.4%,101%,102%,102%,96.6%,98.9%,105%,107%,95.2%,97.2%,89%,107%,100%,82.2%,92.4%,107%,
CC(C)c1ccc(C(=O)Nc2sc3c(c2C#N)CCC(=O)C3)cc1,-24.5% (active),8.34% (active),-42.1% (active),11.4%,15%,1.47% (active),-62.9% (active),-27.8% (active),16.7%,22.3%,-20.1% (active),7.96% (active),4.66% (active),-97% (active),0.974% (active),-90.5% (active),-44.3% (active),24.6%,1.37% (active),
Cn1cc(-c2nnc(-c3cn(C)c4ncc(Br)cc34)s2)c2cc(Br)ccc21,98.4%,100%,64.3%,94.9%,85.2%,90.3%,93.1%,86.7%,95.8%,95.9%,101%,69.2%,94.5%,79.8%,108%,94.2%,73.9%,52.6%,-27.5% (active),
c1ccc2c(c1)CN(CCCN1CCOCC1)C2,102%,107%,89.7%,96.1%,97.8%,96.4%,99.1%,96.7%,107%,105%,105%,100%,96.6%,93.1%,95.4%,100%,87.2%,101%,102%,
CC(C)C1=NOC(=O)C1=Cc1cn(-c2ccccc2)nc1-c1ccc(Br)cc1,74.3%,60.3%,65.6%,90.3%,73.7%,82.3%,97.2%,76.1%,26.4%,83.4%,87%,93.3%,84.8%,67.9%,91.5%,81.5%,62.9%,57%,2.56% (active),
CCN(CC)c1ccc(/C=C/C=C2\NC(=O)NC2=O)cc1,29.5%,-30.1% (active),33.8%,34.6%,29.1%,18.9%,8.64% (active),33%,33.2%,57.5%,-13.5% (active),61.5%,47.4%,36.4%,8.35% (active),47.2%,16.7%,22.4%,40%,41.1%
COc1ccc(C(=O)CSc2nnc(-c3cc(-c4ccccc4)nc4ccccc34)o2)cc1,103%,113%,102%,94.3%,103%,105%,105%,98%,101%,109%,129%,109%,97.3%,96%,116%,108%,95.7%,100%,112%,
COc1ccc(-c2cc(-c3ccccc3)nc(NCCNc3ccnc4cc(Cl)ccc34)n2)cc1,-81% (active),-48.8% (active),-68.3% (active),-83.7% (active),-84.3% (active),-81.8% (active),-97.6% (active),-89.9% (active),-79% (active),-92.8% (active),-77.3% (active),-88.1% (active),-92.9% (active),-91.9% (active),-81.7% (active),-94.2% (active),-86.5% (active),5.73% (active),-30.7% (active),-44.4% (active)
